In PubChem BioAssay (Tox21) one finds Potency and activation data, which are given here for 25 molecules.

Calls of active or inactive are those of the source. Unless noted, the call rests on the fitted dose curve; in most records, active means well fitted curve in the direction sought with a large enough effect in the repeat runs; inconclusive means weak or mixed curves; inactive means no such curve, though single readings can be large; an effect the other way counts as inactive or inconclusive. Positions of bridges follow the written chain, without caps; N, C: chain ends. Residues, ends and D or L forms follow the SMILES beside them.

A short description of assay [1]: qHTS assay to identify small molecule antagonists of the thyroid receptor (TR) signaling pathway (AID 743065). Further: nearly all actives have a fitted effect of over 55% in size. Further: potency means the concentration at half of the fitted maximal effect. An outline of the steps:
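Antagonism measured as loss of luciferase signal in GH3 cells stably carrying a TRE-luciferase reporter, co-treated with compound and T3 (1 nM final) for 23.5 h at 37 C. Viability was read in the same well by CellTiter-Fluor.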

Assay [2] deals with thyroid hormone receptor (rat, GH3 cells). The assay can be described thus: qHTS assay to identify small molecule agonists of the thyroid receptor (TR) signaling pathway (AID 743066; calls by dose curve).
Assay [3] deals with Estrogen receptor (Homo sapiens) (UniProt P03372). The assay is described as follows: qHTS assay to identify small molecule antagonists of the estrogen receptor alpha (ER-alpha) signaling pathway (AID 743069; active means well fitted curve in the direction sought with a large enough effect in the signal ratio in the repeat runs, not every such curve was filed as active; inconclusive means weak or mixed curves, or effect the other way; inactive means no such curve, though single readings can be large or run the other way; the % refers to the signal ratio; further: potency means the concentration at half of the fitted maximal effect). The method in brief:
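Compound effects are measured against 17beta-estradiol stimulation in HEK293 cells with a UAS-controlled beta-lactamase reporter for ER-alpha. Exposure lasts 18 hr at 37C; LiveBLAzer B/G FRET substrate follows for 2 hr at room temperature.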

The nature of assay [4]: qHTS assay to identify small molecule antagonists of the estrogen receptor alpha (ER-alpha) signaling pathway - cell viability counter screen (AID 743074; calls by dose curve;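 further: HEK293 cells carrying ER-alpha-UAS-bla reporter stimulated with 17beta-estradiol; nearly all actives have a fitted effect of over 45% in size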; further: potency means the concentration at half of the fitted maximal effect).
The target in assay [5] is Estrogen receptor (Homo sapiens) (UniProt P03372). The assay can be described thus: qHTS assay to identify small molecule agonists of the estrogen receptor alpha (ER-alpha) signaling pathway (AID 743075; calls by dose curve; further: potency means the concentration at half of the fitted maximal effect).
Estrogen receptor (Homo sapiens), sequence (P03372 whole entry, looked up): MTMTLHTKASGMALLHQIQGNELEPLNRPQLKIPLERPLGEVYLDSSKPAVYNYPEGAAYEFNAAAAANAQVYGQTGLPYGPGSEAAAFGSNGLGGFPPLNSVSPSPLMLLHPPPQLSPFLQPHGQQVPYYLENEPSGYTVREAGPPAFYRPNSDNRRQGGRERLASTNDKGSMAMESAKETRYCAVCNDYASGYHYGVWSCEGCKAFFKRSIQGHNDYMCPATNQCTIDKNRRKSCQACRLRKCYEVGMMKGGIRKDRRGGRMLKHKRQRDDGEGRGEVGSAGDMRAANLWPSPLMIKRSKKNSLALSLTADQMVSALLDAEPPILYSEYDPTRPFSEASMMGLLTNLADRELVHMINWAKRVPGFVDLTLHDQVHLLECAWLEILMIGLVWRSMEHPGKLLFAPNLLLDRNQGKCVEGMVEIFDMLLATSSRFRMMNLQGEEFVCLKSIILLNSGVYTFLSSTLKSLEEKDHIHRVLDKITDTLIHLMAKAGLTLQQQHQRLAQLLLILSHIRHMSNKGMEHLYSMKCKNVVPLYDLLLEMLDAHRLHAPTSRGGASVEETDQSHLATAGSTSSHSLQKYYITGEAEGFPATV
For assay [6] the target is unchanged. The assay is described as follows: qHTS assay to identify small molecule agonists of the estrogen receptor alpha (ER-alpha) signaling pathway using the BG1 cell line (AID 743079). Further: nearly all actives have a fitted effect of over 20% in size. Further: potency means the concentration at half of the fitted maximal effect. As to conditions: BG1Luc4E2 cells, ERE-luciferase agonist, 22 h; activation: at 70.3 µM (top of the series).
The nature of assay [7]: qHTS assay to identify small molecule antagonists of the estrogen receptor alpha (ER-alpha) signaling pathway using the BG1 cell line (AID 743080; calls by dose curve;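 further: BG1 cells stimulated with 17beta-estradiol alongside compound; nearly all actives have a fitted effect of over 25% in size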; further: potency means the concentration at half of the fitted maximal effect). An outline of the steps:
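Endogenous full-length ER-alpha in BG1-Luc-4E2 cells drives a stably integrated 4×ERE luciferase gene; compounds were tested against 17beta-estradiol over 21.5 h, with luminescence and multiplexed viability fluorescence recorded.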

Assay [8] in a line: qHTS assay to identify small molecule antagonists of the estrogen receptor alpha (ER-alpha) signaling pathway using the BG1 cell line - cell viability counter screen (AID 743081).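 Further: compound given together with 17beta-estradiol as the ER stimulus; nearly all actives have a fitted effect of over 45% in size.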 Further: potency means the concentration at half of the fitted maximal effect.
For assay [9], the target named is Aromatase (Homo sapiens) (UniProt P11511). The assay is described as follows: qHTS assay to identify aromatase inhibitors (AID 743083). Further: nearly all actives have a fitted effect of over 55% in size. Further: potency means the concentration at half of the fitted maximal effect.
Aromatase (Homo sapiens), sequence (P11511 whole entry, looked up): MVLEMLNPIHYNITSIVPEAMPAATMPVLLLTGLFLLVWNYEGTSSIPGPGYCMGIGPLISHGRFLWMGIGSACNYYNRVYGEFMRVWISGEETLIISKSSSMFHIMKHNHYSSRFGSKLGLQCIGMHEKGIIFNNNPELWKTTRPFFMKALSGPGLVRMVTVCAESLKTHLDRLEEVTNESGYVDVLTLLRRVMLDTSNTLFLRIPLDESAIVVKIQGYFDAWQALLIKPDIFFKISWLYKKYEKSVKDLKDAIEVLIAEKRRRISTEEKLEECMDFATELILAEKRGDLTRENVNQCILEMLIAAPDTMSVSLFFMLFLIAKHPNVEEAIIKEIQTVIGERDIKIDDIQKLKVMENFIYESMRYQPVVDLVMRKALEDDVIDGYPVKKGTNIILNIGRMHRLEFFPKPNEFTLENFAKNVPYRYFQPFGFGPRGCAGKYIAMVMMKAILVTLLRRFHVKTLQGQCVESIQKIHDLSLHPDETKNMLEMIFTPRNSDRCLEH
On the % scale 0 is the no-effect control and ±100 the full control effect.

`c1cnc2cc3c(cc2n1)[C@@H]1CNC[C@H]3C1`: the Potency entry in [1], in assay [2], in assay [3], in [4], in assay [5] and in [6] was “inactive” in each case. Further, the Potency result in [7], in [8] and in assay [9] was “inactive” throughout.

As for `C[C@H](O)[C@H](O)[C@H]1CNc2nc(N)[nH]c(=O)c2N1`, the Potency result in assay [1], in assay [2], in assay [3], in assay [4], in assay [5] and in [6] was “inactive” throughout. Also, the Potency result in assay [7] and in [9] was “inactive” throughout.

On to `CCCCCCCCCCCCCCCC(=O)OCC(COC(=O)CCCCCCCCCCCCCCC)OC(=O)CCCCCCCCCCCCCCC`, for which the Potency result in assay [1], in assay [2], in assay [4], in [5], in assay [7] and in assay [8] was “inactive” each time. The Potency result in assay [9] was “inactive”.

On to `CC1=C(C(=O)OCCN(Cc2ccccc2)c2ccccc2)C(c2cccc([N+](=O)[O-])c2)C(P2(=O)OCC(C)(C)CO2)=C(C)N1` (centres undefined), for which, in [1], the Potency is 13.3 µM (active). In addition, the Potency result in [2], in assay [4], in [5], in [6], in assay [7] and in assay [8] was “inactive” throughout.

Consider `COc1cc([C@@H]2c3cc4c(cc3C(O[C@@H]3O[C@@H]5COC(c6cccs6)O[C@H]5[C@H](O)[C@H]3O)C3COC(=O)[C@@H]32)OCO4)cc(OC)c1O` (some centres undefined), for which the Potency in [1] was 0.531 µM (active). The Potency result in assay [2], in [4] and in assay [5] was “inactive” throughout.

As for `Cc1cc2nc3c(=O)[nH]c(=O)nc-3n(C[C@H](O)[C@H](O)[C@H](O)COP(=O)(O)OP(=O)(O)OC[C@H]3O[C@@H](n4cnc5c(N)ncnc54)[C@H](O)[C@@H]3O)c2cc1C`, the Potency result in assay [1], in [2], in [5], in [6], in assay [7] and in [9] was “inactive” each time. In addition, the Potency in [4] was 16.9 µM (active).

For the molecule `C=CCNC1=C2C[C@@H](C)C[C@H](OC)[C@H](O)[C@@H](C)/C=C(\C)[C@H](OC(N)=O)[C@@H](OC)/C=C\C=C(/C)C(=O)NC(=CC1=O)C2=O`, the Potency in assay [1] was 0.335 µM (active); in assay [7] it was 0.237 µM (active). The Potency entry in [2], in assay [4], in [5] and in assay [9] was “inactive” each time.

On to `C/C1=C2N=C(/C=C3N=C(/C(C)=C4\[N-][C@@](C)([C@@H]5N=C1[C@](C)(CCC(=O)NCC(C)OP(=O)(O)O[C@H]1[C@@H](O)[C@@H](n6cnc7cc(C)c(C)cc76)O[C@@H]1CO)[C@H]5CC(N)=O)[C@@](C)(CC(N)=O)[C@@H]4CCC(N)=O)[C@@](C)(CC(N)=O)[C@@H]\3CCC(N)=O)C(C)(C)[C@@H]/2CCC(N)=O.CC(=O)O.[Co]` (some centres undefined), for which the figures for the Potency in assay [1], in [8] and in assay [9] were 11.9 µM (active), 33.5 µM (active) and 26.6 µM (active), respectively. In addition, the Potency result in [2] and in assay [4] was “inactive” in each case.

`O=C(O)[C@@H](O)[C@H](O)[C@H](O)[C@@H](O)C(=O)O` (tested in a mixture with another compound): the Potency result in [1], in assay [2] and in [9] was “inactive” throughout.

Consider `CC(C(=O)O)c1ccc(N2Cc3ccccc3C2=O)cc1` (centres undefined), for which the Potency in [1] is 7.5 µM (active); in assay [6], 0.119 µM (active); in assay [7] it was 16.8 µM (active). Besides, the Potency result in assay [3], in [4] and in assay [8] was “inactive” throughout.

Regarding `CCCCC(C)(O)C/C=C/[C@H]1[C@H](O)CC(=O)[C@@H]1CCCCCCC(=O)OC` (some centres undefined), the Potency entry in assay [1], in assay [2], in assay [4], in [8] and in assay [9] was “inactive” each time.

For the molecule `CCOC(=O)COc1ccc2c(C)c(CCN(CC)CC)c(=O)oc2c1`, the Potency entry in assay [1], in [2], in assay [5], in [6], in assay [8] and in [9] was “inactive” throughout.

For the molecule `O=C(OC1C[C@@H]2CC3C[C@H](C1)N2CC3=O)c1c[nH]c2ccccc12` (some centres undefined), the Potency in [1] was 29.8 µM (active). For the same molecule, the Potency result in [3], in assay [4], in assay [5], in assay [6] and in assay [9] was “inactive” each time.

On to `CCC(=O)Oc1ccc2c(c1)CC[C@@H]1[C@@H]2CC[C@]2(C)[C@@H](OC(=O)CC)CC[C@@H]12`, for which the Potency result in [1], in [2], in assay [4], in [7] and in assay [8] was “inactive” each time. In addition, the activation in assay [6] was 99.5% (active).

`COc1ccc(C[C@H](N)C(=O)N[C@H]2[C@@H](O)[C@H](n3cnc4c(N(C)C)ncnc43)O[C@@H]2CO)cc1`: the Potency in assay [1] was 10.6 µM (active); in assay [3], 4.25 µM [inconclusive] (active); in [8], 21.1 µM (active); in [9], 11.9 µM (active). Also, the Potency entry in assay [4] and in assay [5] was “inactive” each time.

On to `CCCCCCCCCCCCCCCCCCCCCC(=O)Nc1ccn([C@@H]2O[C@H](CO)[C@@H](O)[C@@H]2O)c(=O)n1`, for which the Potency in assay [1] is 18.8 µM (active). The Potency result in assay [2], in assay [4], in [8] and in assay [9] was “inactive” each time.

With `CC#CCC(C)[C@H](O)/C=C/[C@@H]1[C@H]2c3cccc(CCCC(=O)O)c3O[C@H]2C[C@H]1O` (some centres undefined), the Potency result in [1], in assay [2], in [4], in assay [8] and in [9] was “inactive” in each case. Besides, in assay [6], the Potency was 26.6 µM (active).

Regarding `Cn1c(O)c(N=NC(N)=S)c2ccccc21`, the Potency in assay [1] was 29.8 µM (active). Further, the Potency entry in [4], in assay [5] and in [6] was “inactive” throughout.

With `CCOc1ccc(N=Nc2ccc(N)cc2N)cc1`, the Potency in assay [1] was 10.6 µM (active). The Potency result in [2], in assay [4] and in assay [9] was “inactive” throughout.

Turning to `NCCCC[C@H](NC(=O)[C@@H]1CCCN1C(=O)[C@@H]1CSSC[C@H](NC(=O)CNC(=O)CNC(=O)CN)C(=O)N[C@@H](Cc2ccc(O)cc2)C(=O)N[C@@H](Cc2ccccc2)C(=O)N[C@@H](CCC(N)=O)C(=O)N[C@@H](CC(N)=O)C(=O)N1)C(=O)NCC(N)=O` (H-GGGCYFQNCPKG-NH2; disulfide 4-9), the Potency result in assay [1], in assay [2], in assay [4] and in [9] was “inactive” in each case.

Take `CCCCCCC(=O)O[C@H]1CC[C@H]2[C@@H]3CCc4cc(O)ccc4[C@H]3CC[C@]12C`: the figures for the Potency in assay [1] and in [5] were 21.1 µM (active) and 0.0007 µM [inconclusive] (active), respectively. The activation in assay [6] was 66.1% (active). Besides, the Potency result in [8] and in assay [9] was “inactive” in each case.

As for `C[C@]12C=CC(=O)C=C1CC[C@@H]1[C@@H]2[C@@H](O)C[C@@]2(C)[C@H]1CC[C@]2(O)C(=O)COC(=O)CCC(=O)O`, the Potency result in [1], in [2], in [4], in [5] and in [9] was “inactive” each time.

Regarding `NC(=O)OC[C@@H]1[C@H](NC(=O)/C(=N\OCC(=O)O)c2csc(N)n2)C(=O)N1S(=O)(=O)O`, the Potency entry in assay [1], in [2], in [4] and in [8] was “inactive” each time.

On to `Cc1c(Cl)cccc1Nc1ncccc1C(=O)O`, for which the Potency in assay [1] was 23.7 µM (active). The Potency result in assay [2], in [4], in assay [5], in assay [8] and in assay [9] was “inactive” each time.

Regarding `CN1c2cc(O)c(N=NC(N)=O)cc2CC1S(=O)(=O)O` (centres undefined), the Potency result in assay [1], in assay [2], in [4], in assay [8] and in assay [9] was “inactive” in each case.
